A short description of assay [1]: qHTS profiling of the MIPE4 collection as inhibitors of Plasmodium falciparum (DD2) proliferation (AID 743345; call rule not given here). The conditions noted are these: P. falciparum Dd2 in erythrocytes, SYBR Green DNA, 72 h; at 28.5 µM (top of the series) unless noted. The procedure, abridged:
(§1)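 Parasite DNA was quantified by SYBR Green I fluorescence (ex 485, em 535 nm) after overnight lysis in saponin/Triton buffer at room temperature. Cultures at 0.3% parasitemia and 2.5% hematocrit were first exposed to compound for 72 h at 37 C; signals were normalised to artemisinin (0.29 uM) and vehicle wells.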
Background: Quantitative high-throughput screening tests each substance at several concentrations.

A short description of assay [2]: qHTS profiling of the MIPE4 collection as inhibitors of Plasmodium falciparum (DD2) proliferation (Rep 2) (AID 743346; call rule not given here). The note with it: P. falciparum Dd2 in erythrocytes, SYBR Green DNA, 72 h; at 28.5 µM (top of the series) unless noted. The procedure, abridged: as §1
A short description of assay [3]: qHTS for Inhibitors of the Functional Ribonucleoprotein Complex (vRNP) of Lassa (LASV) Arenavirus: LASV Primary Screen - GLuc reporter signal (AID 1347082; calls by dose curve; tested in HEK293 reporter line; note: nearly all actives have a fitted effect of over 60% in size; note: potency is the fitted concentration of half-maximal effect; for activity change, negative = inhibition: % is set by controls: 0 for no effect and ±100 for the full control effect).
Assay [4] is described as follows: qHTS for Inhibitors of the Functional Ribonucleoprotein Complex (vRNP) of Lassa (LASV) Arenavirus: Viability assay - alamar blue signal for LASV Primary Screen (AID 1347083; calls by dose curve; tested in HEK293 reporter line; note: nearly all actives have a fitted effect of over 80% in size; note: potency is the fitted concentration of half-maximal effect).
Assay [5] in a line: qHTS for Inhibitors of the Functional Ribonucleoprotein Complex (vRNP) of Lymphocytic Choriomeningitis Arenaviruses (LCMV): Viability assay - alamar blue signal for LCMV Primary Screen (AID 1347085; calls by dose curve; tested in HEK293 reporter line; note: nearly all actives have a fitted effect of over 80% in size; note: potency is the fitted concentration of half-maximal effect).
Assay [6] has as its target Nucleoprotein (Lymphocytic choriomeningitis virus (strain Armstrong)) (UniProt P09992). Briefly: qHTS for Inhibitors of the Functional Ribonucleoprotein Complex (vRNP) of Lymphocytic Choriomeningitis Arenaviruses (LCMV): LCMV Primary Screen - GLuc reporter signal (AID 1347086). For activity change, negative = inhibition: % is set by controls: 0 for no effect and ±100 for the full control effect. Note: nearly all actives have a fitted effect of over 70% in size. Note: potency is the fitted concentration of half-maximal effect.
Assay [7] in a line: Cytotoxicity counterscreen for inhibitors of SARS-CoV-2 cell entry (AID 1645845). Note: nearly all actives have a fitted effect of over 50% in size. In short, it runs like this: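 ATP-content luminescence (ATPLite 1step, 15 min RT) read after 48 h compound exposure of Expi293F cells stably expressing human ACE2; normalized to cells-only wells and media-only wells.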
On the technique in general: A counterscreen serves to expose hits that act by an unwanted route or on another target.

Assay [8] can be described thus: Primary qHTS to identify inhibitors of SARS-CoV-2 cell entry (AID 1645846). Note: nearly all actives have a fitted effect of over 45% in size. The conditions noted are these: activity change, negative = inhibition: at 57.1 µM (top of the series) unless noted. In short, it runs like this:
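Data are normalized to wells receiving SARS-CoV-2-S pseudoparticles and those given bald particles. Entry signal was luciferase luminescence in stable hACE2 Expi293F cells, 48 hr post-infection, after 1 hr compound pretreatment.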

Assay [9] has as its target Alpha-galactosidase (Coffea arabica) (UniProt Q42656). Briefly: Counterscreen for Glucocerebrosidase Inhibitors: qHTS Assay for Coffee Bean alpha-Galactosidase at pH 4.5 (AID 957; active = well fitted curve in the direction sought with a large enough effect; an effect the other way counts as inactive or inconclusive;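 note: plate controls were enzyme alone for no effect and no enzyme for full effect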). In short, it runs like this:
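Enzyme is added first (2 nM final), then compounds titrated from 0.7 nM to 77 uM, then 80 uM 4-methylumbelliferyl alpha-D-galactopyranoside; after 20 min at room temperature a pH 10 NaOH/glycine stop precedes fluorescence reading at 365/440 nm.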

For assay [10] the target is unchanged. Briefly: Counterscreen for Glucocerebrosidase Inhibitors: qHTS Assay for Coffee Bean alpha-Galactosidase at pH 5.9 (AID 998; active = well fitted curve in the direction sought with a large enough effect; an effect the other way counts as inactive or inconclusive;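 note: plate controls were uninhibited enzyme for no effect and no-enzyme basal signal for full effect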). The procedure, abridged: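 Fluorogenic 4-MU substrate hydrolysis, 80 uM substrate and 2 nM coffee bean alpha-galactosidase, pH 5.9 citrate buffer, 20 min at room temperature, then NaOH/glycine stop. Titration 0.7 nM–77 uM, normalized to no-enzyme and enzyme controls, AC50 via Hill equation.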

A short description of assay [11]: Validation screen for inhibitors of Lassa infection (AID 463096). Note: % is set by controls: 0 for no effect and ±100 for the full control effect.
The nature of assay [12]: Inducers of the Endoplasmic Reticulum Stress Response (ERSR) in human glioma: Validation (AID 504836; active = well fitted curve in the direction sought with a large enough effect; an effect the other way counts as inactive or inconclusive; note: 0% is about no effect). In short, it runs like this: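 ERSR induction read as luciferase luminescence (Bright-Glo, 10 min at room temperature) in stably transfected human U87-MG glioma cells exposed to compounds for 16 h, using GRP78 as sensor.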
Assay [13] addresses Bile acid receptor (Homo sapiens) (UniProt Q96RI1). Put plainly: qHTS assay for small molecule agonists of farnesoid X receptor signaling (AID 588527).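 Note: 0% = vehicle basal and 100% = reference agonist.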 The note with it: HEK293T FXR-UAS-bla, beta-lactamase ratio, 16 h; activation: stronger effect = higher value. In short, it runs like this: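 FXR-UAS-bla HEK293T cells (10% dialyzed FBS) preincubated 5-7 h at 37 C, then compounds at up to 92 uM for 16 h at 37 C. CCF4 beta-lactamase read-out after 2 h RT. Normalized to chenodeoxycholic acid (100 uM) and DMSO; Hill fit gave EC50 and efficacy.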

The nature of assay [14]: qHTS profiling of the MIPE4 collection as inhibitors of Plasmodium falciparum (3D7) proliferation (AID 743344; call rule not given here;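 note: scaled between DMSO vehicle wells and 0.29 µM artemisinin as full inhibition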). The note with it: P. falciparum 3D7 in erythrocytes, SYBR Green DNA fluorescence, 72 h; at 28.5 µM (top of the series) unless noted. The procedure, abridged:
as §1

Assay [15] is described as follows: VSVG counterscreen qHTS to identify inhibitors of SARS-CoV-2 cell entry (AID 1645847). Note: potency is the fitted concentration of half-maximal effect; nearly all actives have a fitted effect of over 65% in size. The procedure, abridged: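 Counterscreen using VSV-G (not spike) pseudotyped MLV particles on ACE2-expressing Expi293F cells after 1 h compound preincubation; infection ran 48 h at 37 °C. Data normalized to VSV-G PP and bald-PP wells.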

Records with an inconclusive call do not appear. Activity calls are given as the source filed them. Unless noted, calls come from the whole dose curve.

Chain of Nucleoprotein (Lymphocytic choriomeningitis virus (strain Armstrong)) (P09992 whole entry, looked up): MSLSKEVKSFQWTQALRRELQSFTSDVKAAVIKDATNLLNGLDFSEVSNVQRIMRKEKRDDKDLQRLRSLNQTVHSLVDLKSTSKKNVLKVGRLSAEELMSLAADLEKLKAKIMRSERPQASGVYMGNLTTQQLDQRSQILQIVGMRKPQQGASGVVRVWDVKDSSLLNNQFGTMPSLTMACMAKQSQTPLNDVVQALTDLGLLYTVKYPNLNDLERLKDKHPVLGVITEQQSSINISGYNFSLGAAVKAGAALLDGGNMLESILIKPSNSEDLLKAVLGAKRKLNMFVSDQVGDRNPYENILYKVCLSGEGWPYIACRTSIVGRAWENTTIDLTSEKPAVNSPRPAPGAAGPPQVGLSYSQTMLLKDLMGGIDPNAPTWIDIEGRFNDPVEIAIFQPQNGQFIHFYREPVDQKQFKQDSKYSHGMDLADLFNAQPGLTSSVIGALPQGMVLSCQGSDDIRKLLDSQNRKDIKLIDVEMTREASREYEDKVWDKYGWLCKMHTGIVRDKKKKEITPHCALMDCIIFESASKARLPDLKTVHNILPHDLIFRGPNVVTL
Chain of Alpha-galactosidase (Coffea arabica) (Q42656 whole entry, looked up): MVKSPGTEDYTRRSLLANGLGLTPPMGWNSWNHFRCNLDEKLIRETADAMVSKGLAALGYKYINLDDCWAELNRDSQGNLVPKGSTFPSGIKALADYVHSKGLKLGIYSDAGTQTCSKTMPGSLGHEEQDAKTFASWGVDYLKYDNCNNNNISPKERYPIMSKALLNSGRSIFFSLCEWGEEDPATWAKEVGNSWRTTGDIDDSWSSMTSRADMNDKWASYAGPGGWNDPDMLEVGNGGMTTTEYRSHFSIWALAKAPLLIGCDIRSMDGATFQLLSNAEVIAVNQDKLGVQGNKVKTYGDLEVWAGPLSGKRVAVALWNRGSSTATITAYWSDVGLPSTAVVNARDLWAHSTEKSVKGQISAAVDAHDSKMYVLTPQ
Chain of Bile acid receptor (Homo sapiens) (Q96RI1 whole entry, looked up): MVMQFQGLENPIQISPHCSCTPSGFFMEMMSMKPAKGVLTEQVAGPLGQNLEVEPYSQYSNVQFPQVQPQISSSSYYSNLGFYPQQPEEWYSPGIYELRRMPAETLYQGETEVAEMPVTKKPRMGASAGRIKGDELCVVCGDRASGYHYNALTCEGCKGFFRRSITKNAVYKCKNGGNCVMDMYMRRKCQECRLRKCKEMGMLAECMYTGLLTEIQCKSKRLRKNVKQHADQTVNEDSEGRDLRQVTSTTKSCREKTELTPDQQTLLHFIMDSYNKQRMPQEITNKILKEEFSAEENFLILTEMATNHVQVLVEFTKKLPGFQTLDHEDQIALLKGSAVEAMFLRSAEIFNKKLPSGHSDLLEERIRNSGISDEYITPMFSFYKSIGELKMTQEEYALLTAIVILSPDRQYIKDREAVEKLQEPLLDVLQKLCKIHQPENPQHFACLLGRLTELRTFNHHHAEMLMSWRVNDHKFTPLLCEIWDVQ

In the case of `COc1ccc(CCC(=O)Nc2nc3ccc(Cl)cc3s2)cc1OC`, the parasite growth remaining, % of DMSO control (lower = more inhibition) in [1] amounted to 66.5%. Moreover, in [2], the parasite growth, % of control (lower = inhibition) came to 46.1%. In addition, the Potency entry in assay [3], in [4], in assay [5], in assay [6], in assay [7] and in assay [8] was “inactive” throughout.
Regarding `NC(=O)c1cccc(N)c1`, the outcome in [9], in assay [10] and in assay [12] was inactive. Also, the Potency entry in assay [11], in assay [3], in assay [4], in assay [5], in assay [6] and in [7] was “inactive” each time. Besides, in assay [8], the Potency entry is “inactive”.
Take `CCCc1c(OCCCOc2ccc(OCC(=O)O)cc2)ccc(C(C)=O)c1O`: the outcome in [9], in assay [10] and in [12] was inactive. Moreover, the Potency result in [11], in assay [3], in assay [4], in assay [5], in [6] and in assay [7] was “inactive” each time. In [13], the activation was 3% (inactive). In addition, the activity change, negative = inhibition in [8] was -13.9%.
As for `COc1nccc(-c2c(-c3ccc(F)cc3)ncn2C2CCNCC2)n1`, the Potency result in [3], in assay [4], in [5], in assay [6], in assay [7] and in [8] was “inactive” each time.
In the case of `NCCCCNCCCN`, the molecule was called inactive in assay [9], in [10] and in assay [12]. Moreover, the Potency result in assay [11], in assay [3], in assay [4], in [5], in [6] and in assay [7] was “inactive” throughout.
`CN(C)c1ccc(-c2nc3ncc(Cl)c(N4CCN(CC(=O)Nc5nccs5)CC4)c3[nH]2)cc1`: the Potency entry in assay [3], in assay [4], in assay [5], in [6] and in assay [7] was “inactive” throughout. The activity change, negative = inhibition in assay [8] was -16% [at 27.1 µM].
In assay [14], `CCCNC(=O)Nc1ccc(Oc2ncnc3cc(OC)c(OC)cc23)cc1Cl` returned a parasite growth, % of DMSO control of 38.8%. The molecule also returned a parasite growth remaining, % of DMSO control (lower = more inhibition) in [1] of 61.5%. The parasite growth, % of control (lower = inhibition) in assay [2] was 30.3%. Moreover, the Potency result in assay [3], in [4], in assay [5], in assay [6] and in assay [7] was “inactive” each time. The activity change, negative = inhibition in assay [8] was -16.7%.
As for `NC(=O)c1ccc2[nH]ccc2c1`, the molecule was called inactive in [12]. The Potency entry in assay [3], in assay [4], in assay [5], in [6] and in assay [7] was “inactive” in each case. Further, the activity change, negative = inhibition in assay [8] is -19.6%.
Regarding `C[C@@H]1CC[C@@]2(OC1)OC1CC3C4CC=C5CC(O)CCC5(C)C4CCC3(C)C1[C@@H]2C` (stereo partly drawn), the Potency result in assay [3], in [4], in assay [5], in [6] and in [7] was “inactive” each time. For the same molecule, the activity change, negative = inhibition in assay [8] is -1.34%.
In assay [14], `CN1C(=O)C[C@H](C(=O)N[C@@H](Cc2cnc[nH]2)C(=O)N2CCC[C@@H]2C(N)=O)NC1=O` displayed a parasite growth, % of DMSO control of 86%. In assay [2], this molecule registered a parasite growth, % of control (lower = inhibition) of 70.2%. Also, the Potency result in [3], in assay [4], in assay [5], in assay [6], in assay [7] and in assay [8] was “inactive” in each case. For the same molecule, the Potency in [15] was 961 nM (active).
On to `CC(C)c1cnn2c(NCc3ccccc3)cc(N[C@@H](CO)[C@H](O)CO)nc12`, for which the Potency in assay [3] is 2.43 µM (active); in [4] it was 485 nM (active); in assay [5] it was 685 nM (active); in [6] it was 1.72 µM (active); in [15], 482 nM (active). The Potency entry in [7] is “inactive”. The activity change, negative = inhibition in assay [8] is -93.9%.
